# Values without a mark were called inactive. Records with an inconclusive call do not appear. Entries that show only a call come without a potency. Active and inactive are the calls of the source. Calls come from the whole dose curve; as a rule, active = well fitted curve in the direction sought with a large enough effect; inconclusive = small, poorly fitted or top-dose-only effect, or another doubt; inactive = no such curve, though single readings can be large; an effect the other way counts as inactive or inconclusive.
# What was measured:
# [1] = target: Cytochrome P450 3A4 (Homo sapiens) (UniProt P08684); assay: qHTS Assay for Inhibitors and Substrates of Cytochrome P450 3A4 (AID 884); note: nearly all actives have a fitted effect of over 50% in size; note: potency is the fitted concentration of half-maximal effect; for activity change, negative = inhibition: series mostly up to about 57 µM
# Summary of the method: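 Luminescent readout of luciferin produced by CYP3A4 (20 nM) dealkylation of Luciferin-PPXE, 25 uM (its KM). NADPH-driven reaction ran 60 min at RT after 10 min compound preincubation; data scaled to 57 uM ketoconazole as 100% inhibition.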
# [2] = target: Cytochrome P450 3A4 (Homo sapiens) (UniProt P08684); assay: qHTS Assay for Activators of Cytochrome P450 3A4 (AID 885); note: nearly all actives have a fitted effect of over 65% in size; note: potency is the fitted concentration of half-maximal effect
# Summary of the method: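 Activators are scored by enhanced luminescence from CYP3A4 conversion of luciferin-PPXE (25uM, equal to KM) to luciferin, after 60 min at RT with an NADPH-regenerating system.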
# [3] = Confirmation and Secondary Assay for Modulators of Hemoglobin Beta Chain Splicing at IVS2 705 locus (AID 930);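 note: HeLa cells stably expressing the EGFP-705 splicing reporter; GFP fluorescence per well restored by corrected splicing of the IVS2-705 intron in EGFP; series mostly up to about 46 µM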
# Summary of the method: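 Assay measures total GFP intensity per well in HeLa EGFP-705 cells after 2 days with compound; mis-splicing normally truncates EGFP, so fluorescence indicates corrected splicing.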
# [4] = Confirmation and Secondary Assay for Modulators of Hemoglobin Beta Chain Splicing at IVS2 654 locus (AID 910);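 note: HeLa cells stably carrying EGFP split by mutant beta-globin IVS2-654 intron; per-well total GFP intensity by laser scanning cytometry after 2-day treatment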
# Summary of the method: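 Readout: per-well total peak green fluorescence (488 nm ex, 500–520 nm em) from objects 5–250 µm, reflecting correct splicing of an EGFP-654 reporter. Compounds were applied for 2 days at 37 °C to overnight-plated HeLa EGFP-654 cells; controls were DMSO and 500 nM IVS2-654 PNA.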
# [5] = target: Cytochrome P450 2C19 (Homo sapiens) (UniProt P33261); assay: qHTS Assay for Inhibitors and Substrates of Cytochrome P450 2C19 (AID 899); note: nearly all actives have a fitted effect of over 60% in size; note: potency is the fitted concentration of half-maximal effect
# Summary of the method: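 Reactions contain 5nM enzyme, 10uM Luciferin-H EGE (KM) and 50mM KPO4; compound preincubates 10 min at 37C, NADPH regeneration starts turnover for 60 min. Luminescence after detection reagent gives activity.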
# [6] = target: Cytochrome P450 2D6 (Homo sapiens) (UniProt P10635); assay: qHTS Assay for Inhibitors and Substrates of Cytochrome P450 2D6 (AID 891); note: nearly all actives have a fitted effect of over 60% in size; note: potency is the fitted concentration of half-maximal effect;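 for activity change, negative = inhibition: luciferin methyl ether substrate demethylated by CYP2D6 with NADPH regeneration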
# Summary of the method: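 Luminescent read-out of luciferin formed by 5 nM human CYP2D6 demethylating 30 uM Luciferin-ME EGE (Km level) over 60 min at room temperature after NADPH regeneration addition. Data normalized to full inhibition by 1.43 uM quinidine.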
# Cytochrome P450 2C19 (Homo sapiens), sequence (P33261 whole entry, looked up): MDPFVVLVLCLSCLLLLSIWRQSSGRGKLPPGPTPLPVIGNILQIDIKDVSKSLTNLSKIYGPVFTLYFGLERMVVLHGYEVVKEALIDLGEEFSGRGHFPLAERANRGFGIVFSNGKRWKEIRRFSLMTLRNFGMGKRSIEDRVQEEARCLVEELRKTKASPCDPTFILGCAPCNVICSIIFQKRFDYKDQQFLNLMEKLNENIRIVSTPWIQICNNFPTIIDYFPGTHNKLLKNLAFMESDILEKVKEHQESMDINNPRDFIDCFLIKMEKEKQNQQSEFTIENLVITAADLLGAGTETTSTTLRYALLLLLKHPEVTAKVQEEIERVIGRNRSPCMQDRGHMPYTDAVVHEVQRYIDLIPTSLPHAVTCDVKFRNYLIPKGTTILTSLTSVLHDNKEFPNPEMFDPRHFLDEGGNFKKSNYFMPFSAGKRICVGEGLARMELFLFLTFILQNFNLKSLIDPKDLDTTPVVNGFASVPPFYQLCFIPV
# Cytochrome P450 3A4 (Homo sapiens), sequence (P08684 whole entry, looked up): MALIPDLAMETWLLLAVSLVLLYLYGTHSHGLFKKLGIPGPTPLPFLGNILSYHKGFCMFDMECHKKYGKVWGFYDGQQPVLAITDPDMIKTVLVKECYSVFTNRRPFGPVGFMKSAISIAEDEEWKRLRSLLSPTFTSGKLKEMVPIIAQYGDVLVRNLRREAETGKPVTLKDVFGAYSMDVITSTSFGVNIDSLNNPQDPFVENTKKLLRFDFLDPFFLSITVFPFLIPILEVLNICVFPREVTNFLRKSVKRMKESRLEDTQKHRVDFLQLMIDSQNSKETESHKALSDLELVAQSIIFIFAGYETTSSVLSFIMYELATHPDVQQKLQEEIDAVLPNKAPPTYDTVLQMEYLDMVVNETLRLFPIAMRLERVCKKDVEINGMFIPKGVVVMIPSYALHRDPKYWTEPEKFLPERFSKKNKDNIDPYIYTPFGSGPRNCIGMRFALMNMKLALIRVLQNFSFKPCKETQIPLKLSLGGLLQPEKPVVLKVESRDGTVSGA
# Cytochrome P450 2D6 (Homo sapiens), sequence (P10635 whole entry, looked up): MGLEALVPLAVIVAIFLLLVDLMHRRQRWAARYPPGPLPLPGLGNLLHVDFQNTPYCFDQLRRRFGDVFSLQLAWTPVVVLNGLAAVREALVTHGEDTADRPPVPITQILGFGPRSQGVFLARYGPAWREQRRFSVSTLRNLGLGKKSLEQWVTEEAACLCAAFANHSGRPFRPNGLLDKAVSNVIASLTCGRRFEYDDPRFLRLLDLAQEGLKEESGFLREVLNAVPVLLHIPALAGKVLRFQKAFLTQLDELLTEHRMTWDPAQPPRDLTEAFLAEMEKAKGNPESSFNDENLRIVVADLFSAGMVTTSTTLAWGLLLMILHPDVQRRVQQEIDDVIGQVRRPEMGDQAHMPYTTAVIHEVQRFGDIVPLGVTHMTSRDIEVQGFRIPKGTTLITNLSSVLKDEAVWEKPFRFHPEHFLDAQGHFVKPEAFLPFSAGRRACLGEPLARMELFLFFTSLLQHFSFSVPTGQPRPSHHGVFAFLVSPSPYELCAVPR
structure (smiles),measurement,setting,value
COC(=O)CC1C(C)(C)C(=O)C2CC3C4=CC(=O)OC(c5ccoc5)[C@]4(C)CCC3[C@@]1(C)C2=O (some centres undefined),Potency,[1],7.94 µM (active)
same,Potency,[2],inactive
same,outcome,[3],inactive
O=C1C=CC(=C(c2ccc(O)cc2)c2ccc(O)cc2)C=C1,Potency,[1],20 µM (active)
same,Potency,[2],inactive
same,outcome,[4],inactive
same,outcome,[3],inactive
CO/N=C(/C)CCC(=O)OC[C@@H]1O[C@H](C#Cc2ccccc2)C=C[C@@H]1Oc1ccc(C)cc1,Potency,[1],3.98 µM (active)
same,"activity change, positive = activation",[2],-90.5% [at 11.4 µM]
same,Potency,[5],3.98 µM (active)
COCOc1ccc(Br)cc1C(=O)[C@H]1O[C@H]1c1cccc(OC)c1,Potency,[1],3.98 µM (active)
same,"activity change, positive = activation",[2],-113% [at 11.4 µM]
same,Potency,[5],0.0631 µM (active)
COc1ccc(O[C@H]2C=C[C@@H](c3ccccc3)O[C@H]2COC(=O)CC/C(C)=N\O[C@@H](C)CN2CCCc3nc(C)c(C)cc32)cc1,Potency,[1],3.16 µM (active)
same,"activity change, positive = activation",[2],-97% [at 11.4 µM]
same,Potency,[5],3.16 µM (active)
C=CC[C@@H]1C=C[C@H](Oc2ccc(C)cc2)[C@H](COC(=O)NCc2cccc3ccccc23)O1,Potency,[1],3.16 µM (active)
same,"activity change, positive = activation",[2],-96.8% [at 11.4 µM]
same,Potency,[5],1.26 µM (active)
COc1cc(OC)c2c(OC)c(-c3ccc4c(c3)OCO4)c(=O)oc2c1,Potency,[1],2.51 µM (active)
same,Potency,[2],inactive
same,outcome,[4],inactive
same,outcome,[3],inactive
COc1cc2c(cc1OC)-c1c(oc3cc(O)cc(O)c3c1=O)CO2,Potency,[1],10 µM (active)
same,Potency,[2],inactive
same,outcome,[4],inactive
same,outcome,[3],inactive
CCCNC(=O)OC[C@@H]1O[C@H](CCO/N=C2\c3cc(OC)ccc3O[C@H](c3cccc(OC)c3)[C@H]2O)C=C[C@@H]1Oc1ccc(OC)cc1,Potency,[1],5.01 µM (active)
same,"activity change, positive = activation",[2],-120% [at 11.4 µM]
same,Potency,[5],1.58 µM (active)
COc1ccc(-c2cc(=O)c3ccccc3o2)cc1OC,Potency,[1],7.94 µM (active)
same,Potency,[2],inactive
same,outcome,[3],inactive
COc1ccc2c(c1)OC/C(=C/c1ccc(OC)c(OC)c1)C2=O,Potency,[1],7.94 µM (active)
same,Potency,[2],inactive
same,outcome,[4],inactive
same,outcome,[3],inactive
CNC(=O)Oc1ccc2c(c1)[C@@]1(C)CCN(C)C1N2C (some centres undefined),Potency,[1],inactive
same,outcome,[4],inactive
same,outcome,[3],inactive
CC(=O)OCC1OC(c2ccc(C(C)=O)cc2)C=CC1OC(C)=O (centres undefined),"activity change, negative = inhibition",[1],-20.5% [at 11.4 µM]
same,Potency,[6],inactive
same,Potency,[5],inactive
COc1ccc(/C=C/C(=O)c2ccccc2O)cc1,"activity change, negative = inhibition",[1],-17.2% [at 11.4 µM]
same,Potency,[6],3.16 µM (active)
same,Potency,[5],1.26 µM (active)
COc1c(-c2coc3cc4c(cc3c2=O)CC(OC(C)=O)C(C)(C)O4)ccc2c1C=CC(C)(C)O2 (centres undefined),Potency,[1],inactive
same,Potency,[2],5.01 µM (active)
same,outcome,[3],inactive
C[C@@]12CCC(OC(=O)c3ccccc3)CC1CCc1ccccc12 (some centres undefined),Potency,[1],inactive
same,outcome,[4],inactive
same,outcome,[3],inactive
COC(=O)NC(/C(C(=O)OC)=C(\C)NCc1ccccc1)c1ccc(Cl)cc1 (centres undefined),"activity change, negative = inhibition",[1],-24.6% [at 11.4 µM]
same,Potency,[5],5.01 µM (active)
O=C1/C(=C/c2ccccc2)Oc2ccccc21,"activity change, negative = inhibition",[1],-8.26% [at 11.4 µM]
same,Potency,[6],inactive
same,Potency,[5],inactive
CC(=O)OCC1OC(C#Cc2ccc(C(C)(C)C)cc2)C=CC1OC(C)=O (centres undefined),"activity change, negative = inhibition",[1],-26.6% [at 11.4 µM]
same,Potency,[6],inactive
same,Potency,[5],inactive
NC1C(O)OC(CO)[C@@H](O)[C@@H]1O[C@H]1O[C@@H](C(=O)O)C(O)C(O)C1O (some centres undefined),Potency,[1],inactive
same,outcome,[4],inactive
same,outcome,[3],inactive
C[C@]12CCC3c4ccc(O)cc4CCC3C1CCC2OC(=O)CCC1CCCC1 (some centres undefined),Potency,[1],inactive
same,outcome,[4],inactive
same,outcome,[3],inactive
COC(=O)NC(c1ccc(Cl)cc1)C(C(C)=O)C(=O)OC (centres undefined),"activity change, negative = inhibition",[1],-15.4% [at 11.4 µM]
same,Potency,[6],inactive
CCOC(=O)CCCCC1=CC2=CC(=O)C(C)(O)C(=O)C2=CO1 (centres undefined),"activity change, negative = inhibition",[1],-20.4% [at 11.4 µM]
same,Potency,[6],inactive
same,Potency,[5],inactive
CCOC(=O)OCC1OC(C#Cc2ccc(C(C)(C)C)cc2)C=CC1OC(=O)OCC (centres undefined),"activity change, negative = inhibition",[1],-12.4% [at 11.4 µM]
same,Potency,[6],inactive
CCN1C(C)=C(C(=O)OC)C(c2ccccc2)N2C(=O)[C@@]3(C(=O)OC)O[C@@]12C1C(=O)N(C)C(=O)C13 (some centres undefined),"activity change, negative = inhibition",[1],-27.7% [at 11.4 µM]
same,Potency,[5],inactive
NC(C(=O)O)C(O)C(=O)O (centres undefined),Potency,[1],inactive
same,outcome,[4],inactive
same,outcome,[3],inactive
CCCCC#CC1C=CC(Oc2ccc(OC)cc2)C(CO)O1 (centres undefined),Potency,[1],3.16 µM (active)
same,Potency,[6],inactive
same,Potency,[5],2 µM (active)
CCOC(=O)OCC1OC(c2ccccc2)C=CC1Oc1ccc(F)cc1C (centres undefined),"activity change, negative = inhibition",[1],-28.9% [at 11.4 µM]
same,Potency,[6],inactive
same,Potency,[5],2 µM (active)

# From PubChem BioAssay (NCATS)
